# Compound activity as filed in PubChem BioAssay.
# An excerpt weighted towards active compounds, which were near 0.49% of everything screened.
# Vif-A3F inh: inhibitors of Vif-A3F interaction. 0.2% of 390,000 active. AID 602313. HeLa A3F-eYFP + Vif (tagged APOBEC3F with the HIV-1 protein that degrades it), YFP fluorescence increase. Potency, µM (top dose mostly 46.1 µM), without a hit: at the highest dose activity, negative = active; also: potency is read from the fitted curve at half-maximal effect; % of control where 0% means no effect; nearly all actives have a fitted effect of over 65% in size
#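 Fluorescence increase (Ex 488/Em 500-530) after overnight compound treatment at 37 deg C flags inhibition of Vif-driven A3F-eYFP loss in stable HeLa A3F-eYFP/Vif cells seeded overnight beforehand.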
# Pin1 inh: human Pin1 inhibition. Potency, µM (highest dose often 115 µM), for the others: at the highest dose activity, negative = inhibition, hits mostly inhibitors. Pin1 FP peptide displacement, HiFluor488, 10 min. AID 504891. 0.009% of 390,000 active. Q13526; active = well fitted inhibition curve with a large enough effect in the polarisation, with a control signal flat, not every such curve was filed as active; inconclusive = small, poorly fitted or top-dose-only effect, or effect the other way, or a change in a side signal; inactive = no such curve, though single readings can be large or run the other way; the % refers to the polarisation; also: potency is read from the fitted curve at half-maximal effect; % is scaled to controls: 0 for no effect and ±100 for the full control effect
# Target sequence (Q13526 whole entry, looked up): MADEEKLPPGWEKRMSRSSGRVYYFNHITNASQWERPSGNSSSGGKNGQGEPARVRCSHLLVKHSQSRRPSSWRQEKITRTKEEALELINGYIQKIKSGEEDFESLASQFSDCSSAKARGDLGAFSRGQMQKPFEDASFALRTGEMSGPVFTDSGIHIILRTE
# LDHA inh: blocks human lactate dehydrogenase A; activity change, % (values are at about 110 or 230 µM); purified LDHA, NADH/diaphorase-resazurin fluorescence; active compounds read low; P00338; 0.15% of 480,000 active; in the data active = activity change below about -30%; inconclusive = mostly about -25% to -30%;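 also: plate controls were DMSO wells for no effect and wells without enzyme for full effect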
#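 Enzyme activity of human lactate dehydrogenase 5 (2 nM; 0.06 mM NADH, 0.2 mM pyruvate, 5 min, RT) is measured via a resazurin/diaphorase fluorescence readout of residual NADH.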
# Vif-APOBEC3G blk: inhibitors of Vif-APOBEC3G interaction; 0.076% of 410,000 active; Potency, µM (top dose mostly 46.1 µM), inactives show top-dose activity, negative = active, actives largely listed as inhibitors; Q9HC16; AID 602310; HeLa A3G-eYFP + Vif (tagged APOBEC3G with the HIV-1 protein that degrades it), YFP fluorescence, overnight; also: potency is read from the fitted curve at half-maximal effect; % is scaled to controls: 0 for no effect and ±100 for the full control effect; nearly all actives have a fitted effect of over 60% in size
#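 HeLa cells stably expressing Vif and C-terminally eYFP-tagged A3G, seeded overnight at 37 deg C, then exposed to compound by pintool overnight at 37 deg C. Rise in yellow fluorescence (Ex 488/Em 500-530, Acumen) marks blocked Vif-driven A3G degradation.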
# mIDH1 inhibitor: blocks human mutant IDH1 R132H enzyme; O75874; Potency, µM (top dose mostly 76.6 µM), for inactives: at the highest dose activity change, negative = inhibition, actives largely listed as inhibitors; IDH1-R132H enzyme, NADPH consumption, diaphorase/resazurin fluorescence; 0.093% of 390,000 active; also: potency is read from the fitted curve at half-maximal effect; % is scaled to controls: 0 for no effect and ±100 for the full control effect; nearly all actives have a fitted effect of over 65% in size
# Target sequence (O75874 whole entry R132H, stated change not applied): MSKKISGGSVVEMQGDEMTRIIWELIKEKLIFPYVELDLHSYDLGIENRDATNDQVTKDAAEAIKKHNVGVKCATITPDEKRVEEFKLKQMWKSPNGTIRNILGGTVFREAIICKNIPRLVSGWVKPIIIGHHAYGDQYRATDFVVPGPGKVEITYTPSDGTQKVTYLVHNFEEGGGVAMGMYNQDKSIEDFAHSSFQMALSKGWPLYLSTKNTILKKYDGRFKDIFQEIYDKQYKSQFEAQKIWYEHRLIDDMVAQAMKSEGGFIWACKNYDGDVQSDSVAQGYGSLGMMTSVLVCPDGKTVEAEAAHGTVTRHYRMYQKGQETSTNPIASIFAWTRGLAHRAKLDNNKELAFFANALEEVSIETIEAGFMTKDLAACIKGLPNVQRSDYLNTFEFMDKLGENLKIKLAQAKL
#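 IDH1-R132H (0.5 ug/mL) preincubated 30 min with compound, then NADPH (0.016 mM) and alpha-KG (2 mM) added; 80 min at RT, pH 7.5. Remaining NADPH coupled via diaphorase/resazurin to fluorescence (540/590 nm); concentration-response curves normalized to no-enzyme control.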
# PGK inhibitor: inhibitors of T. brucei phosphoglycerate kinase; AID 602233; 0.043% of 380,000 active; P07378; PGK/GAPDH coupled, Kinase-Glo luminescence, 60 min; Potency, µM (series often up to 57.5 µM), inactives show at the highest dose activity change, negative = inhibition, hits mostly inhibitors; also: potency is read from the fitted curve at half-maximal effect; % is scaled to controls: 0 for no effect and ±100 for the full control effect; nearly all actives have a fitted effect of over 60% in size
#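 Luminescent ATP detection (Kinase-Glo Plus) follows a 60-minute room-temperature incubation, with wells lacking PGK as controls. Buffer: 100 mM TEA (pH 7.6), 5 mM MgCl2, 0.01% Tween-20. Coupling enzyme GAPDH (100 nM final) supplies unstable 1,3-BPG in-well.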
# * = called active by the depositor; i = inactive; u = inconclusive; x = not tested or not shown; ! = repeats disagree; [ ] = remark or other dose. Unless noted, calls follow the shape of the dose curve; as a rule, active = well fitted curve in the direction sought with a large enough effect; inconclusive = small, poorly fitted or top-dose-only effect, or another doubt; inactive = no such curve, though single readings can be large; an effect the other way counts as inactive or inconclusive.
SMILES,Vif-A3F inh,Pin1 inh,LDHA inh,Vif-APOBEC3G blk,mIDH1 inhibitor,PGK inhibitor
CCCCN1CC(C(=O)Nc2ccc(C(=O)Nc3ccc(Br)cc3C)cc2)CC1=O (configuration not stated),x,x,8.5,x,x,x
Brc1cccc[n+]1CCCCCC[n+]1ccccc1Br,x,x,-59.9*,4.1%,x,x
Cc1cc(/C=C2\NC(=S)N(C)C2=O)ccc1N1CCCC1,u,u,0.3,6.31µM*,0.8%,-8.2%
O=C(O)c1ccc(-c2ccc(/C=C3\NC(=O)N(Cc4ccc(Cl)cc4)C3=O)o2)cc1Cl,-8.2%,x,-0.6,0.9%,-5.8%,25.1µM*
COc1ccccc1N1C(=O)C(Cl)=C(Nc2ccccc2O)C1=O,22.4µM*,u,9.7,u,1.0%,-3.4%
c1ccc(-c2c(-c3ccccc3)n(Cc3ccco3)c3ncnc(NCCCn4ccnc4)c23)cc1,0.0%,u,1.3,-8.4%,29.3µM*,4.3%
Cc1cccc(NC2=NS(=O)(=O)c3ccccc32)c1C,x,x,4.5,x,x,x
COc1ccc(NC(=O)c2cc(=O)c3cc(C)ccc3o2)c(OC)c1,x,x,-2.9,x,x,x
O=C(O)c1nn(Cc2ccccc2)c(=O)c2ccccc12,x,x,-31.9*,x,x,x
COCCNc1oc(COc2ccc(-c3ccccc3)cc2)nc1C#N,x,x,7.1,x,x,x
O=c1c2ccccc2sc2ccc(NCCCN3CCOCC3)cc12,22.4µM*,u,5.9,u,-0.8%[38.3 µM],-8.8%
c1ccc(-c2ccccc2OCCOCCN2CCNCC2)cc1,-6.6%,10.2%,-5.7,-6.1%,11.4%,-7.6%
O=C1/C(=C/c2cccnc2)SC(=S)N1Cc1ccco1,-6.5%,-0.8%,5.3,u,9.4%,i
Cc1ccc(C2=NN(S(=O)(=O)c3ccccc3)C(c3ccccc3O)C2)cc1 (configuration not stated),25.1µM*,69.8%,-2.0,8.3%,-14.2%,i
O=C(O)/C=C/c1cccc(I)c1,x,x,1.0,x,x,x
O=[N+]([O-])c1ccc(NN=Cc2cccc3ccccc23)cc1,2.1%,26.4%,-9.1,1.9%,4.9%,-13.1%
COc1cccc(C(=O)OCc2nc(N)c3ccccc3n2)c1OC,x,x,-6.9,x,x,x
COc1cc(OC)c(OC)cc1/C=C/c1nc2ccccc2[nH]c1=O,x,x,36.6,x,x,x
CS(=O)(=O)N1N=C(c2ccccc2)CC1c1ccc2c(c1)OCO2 (configuration not stated),u,u,3.9,10µM*,6.4%,-0.9%
Cc1cc(O)c2c(CN3CCN(CCO)CC3)cc(=O)oc2c1,x,x,4.7,x,x,x
CC(=O)C1=C(C)OC2(O)c3ccccc3C(=O)C12O (configuration not stated),-3.6%,u,2.8,1.7%,-7.4%,-8.3%
CCN1CCN(CC(=O)Nc2cc(C)on2)CC1,-0.1%,-7.8%,-24.5,-3.6%,-7.0%,6.7%
O=C(Nc1ccc(C23CC4CC(CC(C4)C2)C3)cc1)c1ccc(Cl)cc1Cl,x,x,0.8,x,x,x
O=[N+]([O-])c1cc(Br)c(O)c(/C=N/Nc2nnnn2-c2cccc3ccccc23)c1,7.0%,-19.2%,-36.8*,-4.6%,6.0%,-7.2%
Cc1nn(-c2nc3c(c(=O)n(CC(N)=O)c(=O)n3C)n2Cc2ccccc2)c(C)c1C,x,x,-32.6*,x,x,x
SMILES,Vif-A3F inh,Pin1 inh,LDHA inh,Vif-APOBEC3G blk,mIDH1 inhibitor,PGK inhibitor
Cc1nnc(N2C(=O)c3cccc4c([N+](=O)[O-])ccc(c34)C2=O)s1,28.2µM*,u,10.9,u,10.4%,-8.7%
Nc1c(C(=O)Nc2ccc(S(=O)(=O)N3CCCC3)cc2)sc2nc3cc4c(cc3cc12)CCC4,10µM*,u,-2.2,12.6µM*,4.2%,i
Cc1cc2nc(CSc3ccc(NC(=O)C(C)(C)C)cc3)c(=O)[nH]c2cc1C,x,x,8.7,x,x,x
Cc1ccc2c(/C=C/c3c[nH]c4ccccc34)ccnc2c1C,x,x,x,11.2µM*,x,x
Nc1cccc2c(O)cc(S(=O)(=O)O)cc12,-10.2%,u,35.2,4.2%,20.9%,17.8µM*
O=C(CCc1ccc2ccccc2n1)NCCc1ccc(C(F)(F)F)cc1,x,x,0.6,x,x,x
Cc1cccc(N(C(=O)CCC(=O)Nc2cc(C)on2)C(C(=O)NC2CCCC2)c2ccc(C)o2)c1 (configuration not stated),3.9%,3.9%,-3.1,-4.8%,-26.1%,2.0%
CC(CNC(=O)c1ccc(Nc2nc3ccccc3n3nnnc23)cc1)c1ccccc1 (configuration not stated),-12.9%,7.2%,1.3,1.2%,-2.4%,-0.2%
CCN(CC)CC(=O)Nc1cc(N(C)C)nc2ccccc12,8.3%,-6.3%,-33.3*,-0.8%,9.0%,1.3%
CCC(=O)Oc1cccc(C(=O)Nc2ccc(-c3nc4ccccc4o3)cc2)c1,x,x,6.3,x,x,x
Cc1cccc(C)c1Nc1nc2ccccc2nc1NS(=O)(=O)c1ccccc1,11.2µM*,u,-9.5,-14.5%,10.8%,0.9%
O=C(c1cccs1)N1C[C@@H](n2cc(C3CC3)nn2)[C@H](O)C[C@@H]1c1ccc(Cl)cc1,-3.1%,x,-35.9*,-2.7%,-12.6%,-1.8%
Cc1ccc2nc(-c3ccccn3)c(NC3CCCC3)n2c1,7.94µM*,-1.6%,4.0,-0.3%,8.9%,i
CCn1c(-n2nc(C)c(C)c2C)nc2c1c(=O)n(Cc1ccccc1)c(=O)n2C,x,x,-1.9,x,x,x
COc1ccc(C2Nc3ccccc3-c3cc(C)nn32)cc1O (configuration not stated),x,x,9.9,x,x,x
COc1cccc(C(=O)Nc2ccc3oc(-c4ccc(F)cc4)cc(=O)c3c2)c1,x,x,-35.3*,x,x,x
CCN(Cc1ccccc1)c1ccc(/C=C(\C#N)c2ccccn2)cc1,22.4µM*,u,-3.1,-12.0%,5.7%,-1.4%
CCC1CCCCN1C(=O)Cn1c(-c2ccccc2)nc(C)cc1=O (configuration not stated),x,x,-33.4*,x,x,x
CCCc1ccc(C(NC(=O)Cn2c(=O)c3c(ncn3C)n(C)c2=O)C(C)C)cc1 (configuration not stated),x,x,-1.4,x,x,x
O=C(O)c1ccc(N/N=C/c2ccnc3ccccc23)cc1,-8.0%,-5.6%,-36.6*,-7.8%,19.2%,-11.1%
CCNC(=S)N/N=C(\C)c1ccc(N2CCOCC2)cc1,22.4µM*,-0.9%,-6.7,-0.1%,-7.6%,-3.9%
CCN1CCN(Cc2ccc(NC(=O)c3ccc(C)c(NC(=O)N4CCNC4=O)c3)cc2C(F)(F)F)CC1,-12.1%,0.6%,2.3,4.6%,6.0%,25.1µM*!
CCCn1c(=O)[nH]c(=O)c2c3c(cnc21)C(=O)CC(c1ccc(OC)c(OC)c1)C3 (configuration not stated),x,x,-8.0,x,x,x
